Source: PubChem BioAssay (NCATS)
Inconclusive results are not listed. The source made the active and inactive calls. Unless noted, calls come from the whole dose curve; as a rule, active = well fitted curve in the direction sought with a large enough effect; inconclusive = small, poorly fitted or top-dose-only effect, or another doubt; inactive = no such curve, though single readings can be large; an effect the other way counts as inactive or inconclusive.

How the values were obtained:
[1] = target: Furin (Homo sapiens) (UniProt P09958); test: Furin counterscreen qHTS for Zika virus inhibitors (AID 1347149); note: nearly all actives have a fitted effect of over 70% in size; note: potency is the fitted concentration of half-maximal effect
How it was run: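 Fluorogenic cleavage of BOC-RVRR-AMC (2 microM final, Km ~15 µM) was monitored (ex 340, em 450 nm) at 37C after 15 min RT preincubation of 5 nM furin with compounds in HEPES pH 7.0 buffer with CaCl2 and Triton X-100. Percent inhibition was fitted to a 4-parameter Hill curve.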

[2] = test system: Zika virus NS2B-NS3 protease (unlinked); test: Optimization of GU AMC qHTS for Zika virus inhibitors: Unlinked NS2B-NS3 protease assay (AID 1347151); note: nearly all actives have a fitted effect of over 80% in size
How it was run: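 Unlinked protease (25 nM final); buffer 10 mM Tris-HCl pH 8.0 + 0.01% Tween 20; AMC substrate; 15 min RT, dark; Δfluorescence normalized to no-inhibitor/no-enzyme controls; 4-parameter Hill fit.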

[3] = Vero cells viability qHTS for Zika virus inhibitors (AID 1347167)
How it was run: (§1)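 Cells seeded at 2.5 x 10^5 cells/mL in DMEM with 4% FBS and attached overnight at 37 degrees C, then exposed to compound for 24 to 48 hours. Viability read as ATP content by CellTiter Glo luminescence.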

[4] = HepG2 cells viability qHTS for Zika virus inhibitors (AID 1347168); note: potency is the fitted concentration of half-maximal effect
How it was run: as §1

[5] = Tertiary RLuc qRT-PCR qHTS assay for Zika virus inhibitors (AID 1347169); note: nearly all actives have a fitted effect of over 55% in size; note: potency is the fitted concentration of half-maximal effect
How it was run: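 Vero, 1,000 cells/well, o/n 37 C; cpd pinned in DMSO; ZIKV-RLuc Cambodian, MOI 1-2, 48-72 h 37 C; live-cell RLuc substrate, lum read at 1-1.5 h.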

[6] = target: Glutathione peroxidase 1 (Homo sapiens) (UniProt P07203); test: Primary qHTS Assay for Inhibitors of Recombinant Selenoprotein Glutathione Peroxidase 1 (GPX1) (AID 1845191); note: nearly all actives have a fitted effect of over 65% in size
How it was run: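 GR-coupled assay: compounds preincubated 30 min at room temperature with GPX1, then reaction started with CHP; final 10 nM GPX1, 1 mM GSH, 0.5 mM CHP, 0.5 mM NADPH, 100 nM GR, 0.01% BSA, pH 7.5 Tris buffer. NADPH fluorescence (340/450 nm) read at 0 and 15 min.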

[7] = target: ATP-dependent 6-phosphofructokinase (Trypanosoma brucei brucei) (UniProt O15648); test: qHTS Assay to Find Inhibitors of T. brucei phosphofructokinase: hit validation (AID 492961)
How it was run: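 Luminescence from ADP-Glo reports ADP generated as T. brucei PFK (1.25 nM) phosphorylates 0.5 mM fructose-6-phosphate using 0.1 mM ATP. Reactions ran 45 min at room temperature, pH 8.0.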

[8] = target: Ubiquitin carboxyl-terminal hydrolase 1 (Homo sapiens) (UniProt O94782); test: Inhibitors of USP1/UAF1: Pilot qHTS (AID 504865);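 note: rhodamine fluorescence freed from ubiquitin-rhodamine substrate followed over time; top concentration of the series differs between compounds; nearly all actives have a fitted effect of over 35% in size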
How it was run: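 In 50mM HEPES pH 7.8 containing 0.5mM EDTA, 1mM TCEP, 0.1 mg/ml BSA and 0.01% Tween-20, 1nM USP1/UAF1 is exposed to compound for 15 min, then Ub-Rho (150nM final) is added and fluorescence is read over time.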

[9] = target: Luciferin 4-monooxygenase (Photinus pyralis) (UniProt P08659); test: Biochemical firefly luciferase enzyme assay for NPC (AID 624030);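 note: purified P. pyralis luciferase at 10 nM with luciferin and ATP substrate; nearly all actives have a fitted effect of over 70% in size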
How it was run: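 Purified P. pyralis luciferase at 10 nM in 50 mM Tris Acetate (final), luminescence read within 5 minutes of enzyme addition to compounds. Activity normalised to PTC124 versus DMSO; concentration-response curves classed by r2, magnitude and activity.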

[10] = S16 Schwann cell PMP22 intronic element firefly luciferase assay (AID 624032); note: potency is the fitted concentration of half-maximal effect; nearly all actives have a fitted effect of over 30% in size
How it was run: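 Rat S16 Schwann cells stably carrying firefly luciferase driven by a PMP22 intronic element, in 10% FBS, treated 24 h at 37 C. ONE-Glo luminescence normalized to PTC124 control and DMSO (0%); curves classed by r2, magnitude and activity.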

[11] = S16 Schwann cell PMP22 intronic element beta-lactamase assay (AID 624044; calls by dose curve; note: potency is the fitted concentration of half-maximal effect; nearly all actives have a fitted effect of over 15% in size)
How it was run: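 Rat S16 Schwann cells with beta-Lac driven by a PMP22 intronic element, compound-treated 24 h at 37 °C. LiveBLAzer FRET B/G read: 460 nm normalized to potassium clavulanate vs DMSO; 535 nm FRET as viability; concentration-effect curves classified.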

[12] = qHTS profiling for inhibitors of Plasmodium falciparum proliferation (AID 504749); note: potency is the fitted concentration of half-maximal effect; nearly all actives have a fitted effect of over 60% in size; settings: P. falciparum in erythrocytes, SYBR Green DNA, 72 h
How it was run: (§2)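 Readout was DNA-dye fluorescence from lysed cultures, ex 485/em 535 nm. Parasitized red cells had grown 72 h with compound; data scaled between 0.29 uM artemisinin and DMSO wells and corrected using vehicle-only plates.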

[13] = test system: 3D7; test: as above; settings: P. falciparum in erythrocytes, SYBR Green DNA, 72 h; series mostly up to 28.7 µM
How it was run: as §2

[14] = test system: 7G8; test: as above; settings: P. falciparum in erythrocytes, SYBR Green DNA, 72 h; series mostly up to 28.7 µM
How it was run: as §2

[15] = test system: AA1029; test: as above; settings: P. falciparum in erythrocytes, SYBR Green DNA, 72 h; series mostly up to 28.7 µM
How it was run: as §2

[16] = test system: AS120; test: as above; settings: P. falciparum in erythrocytes, SYBR Green DNA, 72 h; series mostly up to 28.7 µM
How it was run: as §2

[17] = test system: ATS189; test: as above; settings: P. falciparum in erythrocytes, SYBR Green DNA, 72 h; series mostly up to 28.7 µM
How it was run: as §2

[18] = test system: ATS95; test: as above; settings: P. falciparum in erythrocytes, SYBR Green DNA, 72 h; series mostly up to 28.7 µM
How it was run: as §2

[19] = test system: C2A; test: as above; settings: P. falciparum in erythrocytes, SYBR Green DNA, 72 h; series mostly up to 28.7 µM
How it was run: as §2

[20] = test system: CP185; test: as above; settings: P. falciparum in erythrocytes, SYBR Green DNA, 72 h; series mostly up to 28.7 µM
How it was run: as §2

[21] = test system: CP191; test: as above; settings: P. falciparum in erythrocytes, SYBR Green DNA, 72 h; series mostly up to 28.7 µM
How it was run: as §2

[22] = test system: CP192; test: as above; settings: P. falciparum in erythrocytes, SYBR Green DNA, 72 h; series mostly up to 28.7 µM
How it was run: as §2

[23] = test system: CP194; test: as above; settings: P. falciparum in erythrocytes, SYBR Green DNA, 72 h; series mostly up to 28.7 µM
How it was run: as §2

[24] = test system: CP201; test: as above; settings: P. falciparum in erythrocytes, SYBR Green DNA, 72 h; series mostly up to 28.7 µM
How it was run: as §2

[25] = test system: CP203; test: as above; settings: P. falciparum in erythrocytes, SYBR Green DNA, 72 h; series mostly up to 28.7 µM
How it was run: as §2

[26] = test system: CP211; test: as above; settings: P. falciparum in erythrocytes, SYBR Green DNA, 72 h; series mostly up to 28.7 µM
How it was run: as §2

[27] = test system: CP215; test: as above; settings: P. falciparum in erythrocytes, SYBR Green DNA, 72 h; series mostly up to 28.7 µM
How it was run: as §2

[28] = test system: CP217; test: as above; settings: P. falciparum in erythrocytes, SYBR Green DNA, 72 h; series mostly up to 28.7 µM
How it was run: as §2

[29] = test system: CP237; test: as above; settings: P. falciparum in erythrocytes, SYBR Green DNA, 72 h; series mostly up to 28.7 µM
How it was run: as §2

[30] = test system: CP238; test: as above; settings: P. falciparum in erythrocytes, SYBR Green DNA, 72 h; series mostly up to 28.7 µM
How it was run: as §2

Chain of Furin (Homo sapiens) (P09958 whole entry, looked up): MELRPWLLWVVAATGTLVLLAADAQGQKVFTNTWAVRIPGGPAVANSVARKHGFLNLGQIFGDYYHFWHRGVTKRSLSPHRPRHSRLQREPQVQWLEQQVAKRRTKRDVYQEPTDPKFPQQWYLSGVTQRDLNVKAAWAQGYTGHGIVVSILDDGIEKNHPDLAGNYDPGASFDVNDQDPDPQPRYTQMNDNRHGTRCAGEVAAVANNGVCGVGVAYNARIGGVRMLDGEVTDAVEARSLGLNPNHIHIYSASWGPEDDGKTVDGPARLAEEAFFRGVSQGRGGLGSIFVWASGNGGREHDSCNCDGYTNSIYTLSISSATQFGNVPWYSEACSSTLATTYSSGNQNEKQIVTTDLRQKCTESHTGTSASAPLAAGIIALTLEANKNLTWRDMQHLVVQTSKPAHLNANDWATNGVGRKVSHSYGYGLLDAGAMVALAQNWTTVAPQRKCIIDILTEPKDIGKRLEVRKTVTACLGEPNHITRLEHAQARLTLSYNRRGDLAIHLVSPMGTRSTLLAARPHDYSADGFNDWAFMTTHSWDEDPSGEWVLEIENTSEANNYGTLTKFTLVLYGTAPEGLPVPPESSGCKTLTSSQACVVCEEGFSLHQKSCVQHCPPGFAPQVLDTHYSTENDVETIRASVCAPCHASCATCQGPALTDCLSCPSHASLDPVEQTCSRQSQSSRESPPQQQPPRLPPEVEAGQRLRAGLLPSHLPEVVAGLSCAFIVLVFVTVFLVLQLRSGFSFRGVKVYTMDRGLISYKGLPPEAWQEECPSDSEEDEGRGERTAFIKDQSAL
Chain of Ubiquitin carboxyl-terminal hydrolase 1 (Homo sapiens) (O94782 whole entry, looked up): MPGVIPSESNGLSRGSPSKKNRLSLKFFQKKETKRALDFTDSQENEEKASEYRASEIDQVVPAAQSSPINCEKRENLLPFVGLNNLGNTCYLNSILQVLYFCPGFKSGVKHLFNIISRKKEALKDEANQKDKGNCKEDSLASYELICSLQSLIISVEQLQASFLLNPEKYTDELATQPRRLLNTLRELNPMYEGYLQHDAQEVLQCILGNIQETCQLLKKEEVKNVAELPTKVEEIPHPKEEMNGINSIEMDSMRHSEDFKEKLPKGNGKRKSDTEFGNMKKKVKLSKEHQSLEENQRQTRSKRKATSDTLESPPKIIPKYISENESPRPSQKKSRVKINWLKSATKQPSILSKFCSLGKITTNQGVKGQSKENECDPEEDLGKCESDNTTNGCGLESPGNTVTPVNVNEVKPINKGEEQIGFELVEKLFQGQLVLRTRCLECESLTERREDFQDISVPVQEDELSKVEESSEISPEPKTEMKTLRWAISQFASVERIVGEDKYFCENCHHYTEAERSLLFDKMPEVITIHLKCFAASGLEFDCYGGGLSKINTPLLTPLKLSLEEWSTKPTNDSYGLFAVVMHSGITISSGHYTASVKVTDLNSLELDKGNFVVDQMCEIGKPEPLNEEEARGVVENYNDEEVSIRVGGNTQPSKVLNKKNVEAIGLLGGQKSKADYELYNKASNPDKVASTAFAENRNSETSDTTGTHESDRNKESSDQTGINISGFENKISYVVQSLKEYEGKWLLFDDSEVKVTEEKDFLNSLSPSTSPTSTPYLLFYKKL
Chain of Glutathione peroxidase 1 (Homo sapiens) (P07203 whole entry, looked up): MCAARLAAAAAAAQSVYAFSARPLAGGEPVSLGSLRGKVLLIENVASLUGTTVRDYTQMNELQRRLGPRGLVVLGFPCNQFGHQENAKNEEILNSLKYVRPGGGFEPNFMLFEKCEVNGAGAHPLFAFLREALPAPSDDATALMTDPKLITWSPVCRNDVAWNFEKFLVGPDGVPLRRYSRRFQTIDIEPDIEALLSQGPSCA
Chain of ATP-dependent 6-phosphofructokinase (Trypanosoma brucei brucei) (O15648 whole entry, looked up): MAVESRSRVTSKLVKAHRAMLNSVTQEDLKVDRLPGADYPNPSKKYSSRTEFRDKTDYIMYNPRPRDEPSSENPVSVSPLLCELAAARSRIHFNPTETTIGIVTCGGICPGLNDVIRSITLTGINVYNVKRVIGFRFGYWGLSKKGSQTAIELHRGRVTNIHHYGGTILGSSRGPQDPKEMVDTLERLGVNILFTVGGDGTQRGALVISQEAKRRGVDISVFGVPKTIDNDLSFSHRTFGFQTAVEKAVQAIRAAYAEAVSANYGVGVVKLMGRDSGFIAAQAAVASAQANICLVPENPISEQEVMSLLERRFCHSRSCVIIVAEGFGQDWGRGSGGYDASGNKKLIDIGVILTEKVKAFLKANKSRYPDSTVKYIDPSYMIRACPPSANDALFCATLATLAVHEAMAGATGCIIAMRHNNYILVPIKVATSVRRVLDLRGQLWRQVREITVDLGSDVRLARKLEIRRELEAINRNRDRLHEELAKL
Chain of Luciferin 4-monooxygenase (Photinus pyralis) (P08659 whole entry, looked up): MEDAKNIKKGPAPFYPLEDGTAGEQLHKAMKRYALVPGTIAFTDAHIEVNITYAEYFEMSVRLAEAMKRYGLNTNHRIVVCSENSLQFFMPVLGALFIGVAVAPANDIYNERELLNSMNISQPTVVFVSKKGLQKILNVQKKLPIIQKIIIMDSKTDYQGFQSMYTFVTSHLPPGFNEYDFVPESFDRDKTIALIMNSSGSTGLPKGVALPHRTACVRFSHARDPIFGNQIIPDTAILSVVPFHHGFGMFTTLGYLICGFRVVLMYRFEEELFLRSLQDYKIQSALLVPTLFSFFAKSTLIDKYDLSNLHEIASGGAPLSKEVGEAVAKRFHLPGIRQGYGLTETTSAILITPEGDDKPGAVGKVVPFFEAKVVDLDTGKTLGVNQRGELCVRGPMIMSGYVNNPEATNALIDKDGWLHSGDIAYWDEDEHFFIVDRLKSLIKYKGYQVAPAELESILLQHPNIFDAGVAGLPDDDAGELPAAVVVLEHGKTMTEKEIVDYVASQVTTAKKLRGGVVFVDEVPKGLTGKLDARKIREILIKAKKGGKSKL

## C[S+](CC[C@H](N)C(=O)O)C[C@H]1O[C@@H](n2cnc3c(N)ncnc32)[C@H](O)[C@H]1O (some centres not stated)
[1]
  Potency: inactive
[2]
  Potency: inactive
[3]
  Potency: inactive
[4]
  Potency: inactive
[5]
  Potency: inactive
[6]
  Potency: inactive

## NC(=O)[C@@H](CCCN=C(N)N)NC(=O)[C@@H](CCCN=C(N)N)NC(=O)[C@@H](CCCN=C(N)N)NC(=O)[C@@H](CCCN=C(N)N)NC(=O)[C@@H](CCCN=C(N)N)NC(=O)[C@H](N)CCCN=C(N)N
[1]
  Potency: 2510 nM (active)

## CC(C)C[C@@H](NC(=O)[C@H](Cc1ccccc1)NC(=O)c1cnccn1)B(O)O
[7]
  outcome: inactive
[8]
  Potency: inactive
[9]
  Potency: inactive
[10]
  Potency: 3.6 nM (active)
[11]
  Potency: 12.6 nM (active)
[1]
  Potency: inactive
[2]
  Potency: inactive
[3]
  Potency: inactive
[4]
  Potency: 42.6 nM (active)
[5]
  Potency: 26.9 nM (active)
[12]; parasite line A
  Potency: 89.1 nM (active)
[12]; parasite line B
  Potency: 63.1 nM (active)
[13]
  Potency: 126 nM (active)
[14]
  Potency: 31.6 nM (active)
[15]
  Potency: 70.8 nM (active)
[16]
  Potency: 100 nM (active)
[17]
  Potency: 112 nM (active)
[18]
  Potency: 56.2 nM (active)
[19]
  Potency: 126 nM (active)
[20]
  Potency: 112 nM (active)
[21]
  Potency: 89.1 nM (active)
[22]
  Potency: 151 nM (active)
[23]
  Potency: 426 nM (active)
[24]
  Potency: 601 nM (active)
[25]
  Potency: 169 nM (active)
[26]
  Potency: 757 nM (active)
[27]
  Potency: 536 nM (active)
[28]
  Potency: 126 nM (active)
[29]
  Potency: 79.4 nM (active)
[30]
  Potency: 112 nM (active)
